Values joined by “and” are separate entries in the source; they are usually repeats but may differ in a detail not shown here. Equal entries are not always repeated.
Tests used:
[1] = target: Calcium/calmodulin-dependent protein kinase type II subunit alpha (Homo sapiens) (UniProt Q9UQM7); settings: at 1 µM;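 note: reported value is a mean percent inhibition of CAMK2A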
[2] = target: Calcium/calmodulin-dependent protein kinase type II subunit delta (Homo sapiens) (UniProt Q13557); settings: at 0.1 µM
[3] = target: Calcium/calmodulin-dependent protein kinase type II subunit delta (Homo sapiens) (UniProt Q13557); settings: at 1 µM
[4] = target: T1, Calcium/calmodulin-dependent protein kinase type IV (Homo sapiens) (UniProt Q16566); settings: at 0.1 µM
T1 sequence (whole entry): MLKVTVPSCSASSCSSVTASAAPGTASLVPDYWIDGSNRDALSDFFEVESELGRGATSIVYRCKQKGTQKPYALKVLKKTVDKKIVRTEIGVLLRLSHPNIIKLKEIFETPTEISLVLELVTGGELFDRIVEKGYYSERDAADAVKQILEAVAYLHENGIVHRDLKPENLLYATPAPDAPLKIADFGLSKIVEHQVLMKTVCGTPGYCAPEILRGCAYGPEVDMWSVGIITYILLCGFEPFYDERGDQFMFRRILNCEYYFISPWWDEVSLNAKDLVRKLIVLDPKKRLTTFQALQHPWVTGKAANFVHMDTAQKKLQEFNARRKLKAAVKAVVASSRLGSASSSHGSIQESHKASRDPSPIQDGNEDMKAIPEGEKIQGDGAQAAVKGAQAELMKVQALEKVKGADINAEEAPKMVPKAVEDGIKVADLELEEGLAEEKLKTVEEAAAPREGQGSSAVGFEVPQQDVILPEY

[5] = target: T1, Calcium/calmodulin-dependent protein kinase type IV (Homo sapiens); settings: at 1 µM
[6] = target: T2, Serine/threonine-protein kinase Chk1 (Homo sapiens) (UniProt O14757); settings: at 0.1 µM
T2 sequence (whole entry): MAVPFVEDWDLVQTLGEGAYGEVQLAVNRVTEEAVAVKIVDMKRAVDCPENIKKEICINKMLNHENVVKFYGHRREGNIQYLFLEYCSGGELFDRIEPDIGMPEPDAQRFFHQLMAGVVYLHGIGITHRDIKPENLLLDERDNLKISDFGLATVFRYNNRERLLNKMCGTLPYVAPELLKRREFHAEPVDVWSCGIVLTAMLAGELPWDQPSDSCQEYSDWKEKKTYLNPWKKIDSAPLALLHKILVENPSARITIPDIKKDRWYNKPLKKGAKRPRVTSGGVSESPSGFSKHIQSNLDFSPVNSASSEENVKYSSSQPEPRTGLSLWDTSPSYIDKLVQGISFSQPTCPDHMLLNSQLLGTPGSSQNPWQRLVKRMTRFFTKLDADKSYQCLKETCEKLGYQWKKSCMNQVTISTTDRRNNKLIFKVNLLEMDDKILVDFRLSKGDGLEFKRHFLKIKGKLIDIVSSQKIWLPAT

[7] = target: T2, Serine/threonine-protein kinase Chk1 (Homo sapiens); settings: at 1 µM
[8] = target: Serine/threonine-protein kinase Chk2 (Homo sapiens) (UniProt O96017); settings: at 0.1 µM
[9] = target: Serine/threonine-protein kinase Chk2 (Homo sapiens) (UniProt O96017); settings: at 1 µM
[10] = target: Death-associated protein kinase 1 (Homo sapiens) (UniProt P53355); settings: at 0.1 µM
[11] = target: Death-associated protein kinase 1 (Homo sapiens) (UniProt P53355); settings: at 1 µM
[12] = target: T3, Serine/threonine-protein kinase DCLK2 (Homo sapiens) (UniProt Q8N568); settings: at 0.1 µM
T3 sequence (whole entry): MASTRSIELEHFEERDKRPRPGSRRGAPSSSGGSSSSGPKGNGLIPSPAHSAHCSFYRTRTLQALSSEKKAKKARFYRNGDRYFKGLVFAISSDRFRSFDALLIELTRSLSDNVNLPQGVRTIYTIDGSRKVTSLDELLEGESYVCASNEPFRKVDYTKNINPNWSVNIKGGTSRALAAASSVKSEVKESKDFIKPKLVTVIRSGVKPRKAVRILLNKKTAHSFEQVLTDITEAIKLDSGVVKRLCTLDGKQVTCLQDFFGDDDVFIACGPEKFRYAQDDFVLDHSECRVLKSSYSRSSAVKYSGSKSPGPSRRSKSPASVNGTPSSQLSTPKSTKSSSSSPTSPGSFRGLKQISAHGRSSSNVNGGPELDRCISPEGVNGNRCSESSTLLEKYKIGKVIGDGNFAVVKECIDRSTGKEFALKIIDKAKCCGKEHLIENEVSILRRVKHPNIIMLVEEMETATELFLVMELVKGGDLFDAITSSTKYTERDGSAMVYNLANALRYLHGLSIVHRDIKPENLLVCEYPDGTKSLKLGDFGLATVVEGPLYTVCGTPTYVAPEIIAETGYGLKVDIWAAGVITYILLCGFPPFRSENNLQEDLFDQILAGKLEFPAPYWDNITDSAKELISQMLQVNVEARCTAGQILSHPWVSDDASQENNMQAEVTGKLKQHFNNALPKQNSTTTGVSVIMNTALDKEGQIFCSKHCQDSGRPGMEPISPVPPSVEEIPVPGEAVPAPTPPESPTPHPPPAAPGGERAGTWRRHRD

[13] = target: T3, Serine/threonine-protein kinase DCLK2 (Homo sapiens); settings: at 1 µM
[14] = target: MAP kinase-activated protein kinase 2 (Homo sapiens) (UniProt P49137); settings: at 0.1 µM
[15] = target: MAP kinase-activated protein kinase 2 (Homo sapiens) (UniProt P49137); settings: at 1 µM
[16] = target: MAP kinase-activated protein kinase 3 (Homo sapiens) (UniProt Q16644); settings: at 0.1 µM
[17] = target: MAP kinase-activated protein kinase 3 (Homo sapiens) (UniProt Q16644); settings: at 1 µM
[18] = target: Serine/threonine-protein kinase MARK1 (Homo sapiens) (UniProt Q9P0L2); settings: at 0.1 µM
[19] = target: Serine/threonine-protein kinase MARK1 (Homo sapiens) (UniProt Q9P0L2); settings: at 1 µM
[20] = target: MAP/microtubule affinity-regulating kinase 3 (Homo sapiens) (UniProt P27448); settings: at 0.1 µM;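 note: mean percent inhibition of MARK3 kinase activity, measured within the GSK PKIS screening panel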
Chain of MAP/microtubule affinity-regulating kinase 3 (Homo sapiens) (P27448 whole entry, looked up): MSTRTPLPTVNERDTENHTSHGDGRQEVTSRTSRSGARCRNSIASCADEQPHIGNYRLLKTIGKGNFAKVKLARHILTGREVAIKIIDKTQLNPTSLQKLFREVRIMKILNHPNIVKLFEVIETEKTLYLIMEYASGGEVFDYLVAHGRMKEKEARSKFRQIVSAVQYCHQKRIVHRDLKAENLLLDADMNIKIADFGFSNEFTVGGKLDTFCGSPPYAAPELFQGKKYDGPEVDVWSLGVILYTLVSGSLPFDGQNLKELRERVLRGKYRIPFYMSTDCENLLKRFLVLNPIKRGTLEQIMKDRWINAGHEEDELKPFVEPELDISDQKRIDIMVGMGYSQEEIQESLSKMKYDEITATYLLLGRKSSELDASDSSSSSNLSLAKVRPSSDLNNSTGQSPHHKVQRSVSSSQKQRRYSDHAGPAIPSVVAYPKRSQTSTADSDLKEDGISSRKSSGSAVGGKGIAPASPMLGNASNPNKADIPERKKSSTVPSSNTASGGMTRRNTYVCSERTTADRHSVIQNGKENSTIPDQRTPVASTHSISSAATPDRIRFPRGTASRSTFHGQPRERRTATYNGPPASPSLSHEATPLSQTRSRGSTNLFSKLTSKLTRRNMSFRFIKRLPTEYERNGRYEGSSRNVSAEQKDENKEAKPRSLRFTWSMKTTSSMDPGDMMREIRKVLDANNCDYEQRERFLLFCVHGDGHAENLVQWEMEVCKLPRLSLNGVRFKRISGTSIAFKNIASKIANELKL

Chain of Death-associated protein kinase 1 (Homo sapiens) (P53355 whole entry, looked up): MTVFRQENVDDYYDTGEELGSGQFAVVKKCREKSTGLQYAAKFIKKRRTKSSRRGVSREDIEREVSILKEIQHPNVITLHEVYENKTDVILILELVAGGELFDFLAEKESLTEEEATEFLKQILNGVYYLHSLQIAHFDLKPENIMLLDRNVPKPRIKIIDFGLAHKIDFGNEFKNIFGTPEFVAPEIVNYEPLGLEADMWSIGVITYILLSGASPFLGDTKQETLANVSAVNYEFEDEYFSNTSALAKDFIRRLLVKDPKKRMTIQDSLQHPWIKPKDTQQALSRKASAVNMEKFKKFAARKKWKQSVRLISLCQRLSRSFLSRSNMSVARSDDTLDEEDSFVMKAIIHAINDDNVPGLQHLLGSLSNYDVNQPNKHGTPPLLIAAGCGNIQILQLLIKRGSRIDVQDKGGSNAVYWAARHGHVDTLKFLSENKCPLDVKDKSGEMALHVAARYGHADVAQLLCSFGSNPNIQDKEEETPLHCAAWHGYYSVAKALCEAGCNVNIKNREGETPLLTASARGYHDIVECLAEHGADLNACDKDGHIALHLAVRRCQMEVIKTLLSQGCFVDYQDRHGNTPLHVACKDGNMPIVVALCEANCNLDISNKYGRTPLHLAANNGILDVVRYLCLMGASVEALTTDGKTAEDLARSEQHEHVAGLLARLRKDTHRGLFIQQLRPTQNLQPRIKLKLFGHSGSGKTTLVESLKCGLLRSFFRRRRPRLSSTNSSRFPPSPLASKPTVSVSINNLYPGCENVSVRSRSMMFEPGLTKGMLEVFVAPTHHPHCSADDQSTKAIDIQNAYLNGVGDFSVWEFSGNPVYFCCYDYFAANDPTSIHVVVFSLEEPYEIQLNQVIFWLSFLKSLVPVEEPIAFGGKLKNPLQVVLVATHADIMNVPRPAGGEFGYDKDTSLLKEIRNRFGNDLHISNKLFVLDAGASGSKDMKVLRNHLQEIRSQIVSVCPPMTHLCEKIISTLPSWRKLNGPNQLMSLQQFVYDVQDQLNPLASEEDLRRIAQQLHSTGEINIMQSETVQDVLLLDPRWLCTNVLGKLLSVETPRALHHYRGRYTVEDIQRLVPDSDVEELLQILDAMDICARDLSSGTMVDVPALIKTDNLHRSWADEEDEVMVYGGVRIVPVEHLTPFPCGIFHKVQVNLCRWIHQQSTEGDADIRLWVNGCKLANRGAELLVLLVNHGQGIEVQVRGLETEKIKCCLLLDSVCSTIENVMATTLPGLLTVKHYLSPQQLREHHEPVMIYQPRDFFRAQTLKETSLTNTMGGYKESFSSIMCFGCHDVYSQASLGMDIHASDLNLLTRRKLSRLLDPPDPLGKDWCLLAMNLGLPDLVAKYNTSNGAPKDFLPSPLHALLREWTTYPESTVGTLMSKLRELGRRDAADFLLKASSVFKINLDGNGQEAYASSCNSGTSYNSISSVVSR
Chain of Calcium/calmodulin-dependent protein kinase type II subunit delta (Homo sapiens) (Q13557 whole entry): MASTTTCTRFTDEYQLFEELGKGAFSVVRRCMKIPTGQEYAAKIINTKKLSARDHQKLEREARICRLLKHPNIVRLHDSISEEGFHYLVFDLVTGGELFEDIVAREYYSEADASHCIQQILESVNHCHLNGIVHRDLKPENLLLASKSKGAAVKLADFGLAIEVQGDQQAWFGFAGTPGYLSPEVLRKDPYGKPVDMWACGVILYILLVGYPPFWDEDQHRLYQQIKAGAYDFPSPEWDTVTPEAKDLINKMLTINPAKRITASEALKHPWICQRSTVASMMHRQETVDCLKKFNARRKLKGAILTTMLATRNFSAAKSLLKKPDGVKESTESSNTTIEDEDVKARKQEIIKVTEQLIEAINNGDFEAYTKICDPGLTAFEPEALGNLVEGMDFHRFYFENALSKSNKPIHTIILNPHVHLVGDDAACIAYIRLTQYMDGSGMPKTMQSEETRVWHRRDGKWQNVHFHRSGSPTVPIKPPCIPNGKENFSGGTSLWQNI
Chain of MAP kinase-activated protein kinase 2 (Homo sapiens) (P49137 whole entry, looked up): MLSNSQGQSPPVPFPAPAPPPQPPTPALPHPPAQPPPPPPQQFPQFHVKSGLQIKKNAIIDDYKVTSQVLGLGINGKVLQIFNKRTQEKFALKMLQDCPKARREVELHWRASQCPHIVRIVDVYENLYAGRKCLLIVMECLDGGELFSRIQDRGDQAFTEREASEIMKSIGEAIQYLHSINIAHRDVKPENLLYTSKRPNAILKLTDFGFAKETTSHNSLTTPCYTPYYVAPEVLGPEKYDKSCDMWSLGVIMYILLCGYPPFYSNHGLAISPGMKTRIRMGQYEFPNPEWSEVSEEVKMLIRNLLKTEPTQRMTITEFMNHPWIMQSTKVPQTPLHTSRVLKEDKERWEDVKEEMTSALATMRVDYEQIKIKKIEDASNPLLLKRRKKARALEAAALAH
Chain of Serine/threonine-protein kinase Chk2 (Homo sapiens) (O96017 whole entry): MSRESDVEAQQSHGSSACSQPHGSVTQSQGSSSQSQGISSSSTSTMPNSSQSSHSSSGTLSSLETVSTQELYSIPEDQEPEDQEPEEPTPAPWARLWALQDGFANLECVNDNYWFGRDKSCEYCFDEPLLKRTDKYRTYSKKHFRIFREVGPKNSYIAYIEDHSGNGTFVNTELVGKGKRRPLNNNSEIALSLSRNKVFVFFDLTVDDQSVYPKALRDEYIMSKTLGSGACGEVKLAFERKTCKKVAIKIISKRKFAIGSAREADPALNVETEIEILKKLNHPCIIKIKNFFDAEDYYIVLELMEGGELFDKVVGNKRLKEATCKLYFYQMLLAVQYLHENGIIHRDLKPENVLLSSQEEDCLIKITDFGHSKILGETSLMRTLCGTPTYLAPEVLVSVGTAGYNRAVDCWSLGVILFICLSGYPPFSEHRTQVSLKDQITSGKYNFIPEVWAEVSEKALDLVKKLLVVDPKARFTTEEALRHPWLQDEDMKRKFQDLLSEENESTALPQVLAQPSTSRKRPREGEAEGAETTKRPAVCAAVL
Chain of Calcium/calmodulin-dependent protein kinase type II subunit alpha (Homo sapiens) (Q9UQM7 whole entry): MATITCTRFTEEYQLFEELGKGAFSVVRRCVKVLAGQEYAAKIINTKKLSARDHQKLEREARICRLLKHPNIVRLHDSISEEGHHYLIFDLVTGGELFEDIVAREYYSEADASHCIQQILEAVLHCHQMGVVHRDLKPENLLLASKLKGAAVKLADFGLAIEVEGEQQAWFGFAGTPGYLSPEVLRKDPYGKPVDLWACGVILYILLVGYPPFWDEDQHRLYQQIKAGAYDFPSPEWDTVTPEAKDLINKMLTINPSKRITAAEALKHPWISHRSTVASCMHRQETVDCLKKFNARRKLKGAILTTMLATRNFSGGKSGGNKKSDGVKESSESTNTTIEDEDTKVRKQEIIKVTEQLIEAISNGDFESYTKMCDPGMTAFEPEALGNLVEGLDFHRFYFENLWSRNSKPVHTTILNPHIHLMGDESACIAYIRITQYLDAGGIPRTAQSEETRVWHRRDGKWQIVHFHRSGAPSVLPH
Chain of Serine/threonine-protein kinase MARK1 (Homo sapiens) (Q9P0L2 whole entry, looked up): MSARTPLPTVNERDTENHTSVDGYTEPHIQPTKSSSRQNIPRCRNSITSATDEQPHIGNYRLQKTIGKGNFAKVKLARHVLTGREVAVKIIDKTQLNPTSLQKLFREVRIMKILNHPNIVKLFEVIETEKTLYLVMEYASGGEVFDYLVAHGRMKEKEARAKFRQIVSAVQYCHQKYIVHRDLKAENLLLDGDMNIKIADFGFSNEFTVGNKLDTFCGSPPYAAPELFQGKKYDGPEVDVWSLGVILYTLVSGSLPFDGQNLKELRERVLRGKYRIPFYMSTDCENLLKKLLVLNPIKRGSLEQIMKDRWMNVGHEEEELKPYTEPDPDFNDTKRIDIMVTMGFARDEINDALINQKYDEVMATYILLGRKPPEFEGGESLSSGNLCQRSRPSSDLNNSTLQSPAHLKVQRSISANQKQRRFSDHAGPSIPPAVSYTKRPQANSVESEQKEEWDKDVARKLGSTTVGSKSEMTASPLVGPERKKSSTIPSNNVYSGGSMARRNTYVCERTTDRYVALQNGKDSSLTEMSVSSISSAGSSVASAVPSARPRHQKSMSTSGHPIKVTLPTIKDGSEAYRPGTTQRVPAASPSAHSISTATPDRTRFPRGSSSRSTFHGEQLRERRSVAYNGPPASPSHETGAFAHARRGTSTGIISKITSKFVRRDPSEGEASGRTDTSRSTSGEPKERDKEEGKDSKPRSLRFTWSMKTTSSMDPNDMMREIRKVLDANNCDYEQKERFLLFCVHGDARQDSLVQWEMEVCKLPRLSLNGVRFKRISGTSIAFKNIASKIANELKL

| Compound | inhibition [1] | inhibition [2] | inhibition [3] | inhibition [4] | inhibition [5] | inhibition [6] | inhibition [7] | inhibition [8] | inhibition [9] | inhibition [10] | inhibition [11] | inhibition [12] | inhibition [13] | inhibition [14] | inhibition [15] | inhibition [16] | inhibition [17] | inhibition [18] | inhibition [19] | inhibition [20] |
| --- | --- | --- | --- | --- | --- | --- | --- | --- | --- | --- | --- | --- | --- | --- | --- | --- | --- | --- | --- | --- |
| Cc1c2ccc(N(C)c3ccnc(Nc4cccc(S(N)(=O)=O)c4)n3)cc2nn1C | 4.44% | 4.36% | 5.37% | 0.12% | 0.2% | 3.06% | 4.57% | 3.17% | 7.22% | 2.95% | 3.66% | -2.02% | -1.83% | 2.01% | 1.4% | 3.68% | 4.05% | 4.13% | 7.61% | 5.31% |
| CCS(=O)(=O)c1ccc(OC)c(Nc2ncc(-c3cccc(F)c3)o2)c1 | 5.43% | 4.73% | 10.6% | -0.92% | 1.07% | 3.94% | 12.9% | 2.75% | 4.65% | 7.21% | 7% | 1.71% | 1.48% | 2.52% | 3.2% | 7.02% | 7.04% | 1.75% | 4.44% | 3.77% |
| CNC(=O)c1ncccc1Nc1nc(Nc2cc3c(cc2OC)CCCN3C(=O)CN(C)C)nc2[nH]ccc12 | 5.55% | 4.46% | 8.21% | 0.87% | 5.93% | 3.13% | 4.54% | 3.89% | 11.9% | 4.3% | 7.57% | 1.66% | 3.04% | 2.23% | 1.51% | 3.6% | 2.72% | 4.87% | 6.32% | 5.9% |
| O=C(O[C@H]1CN[C@H](C#Cc2cc3ncnc(Nc4ccc(OCc5cccc(F)c5)c(Cl)c4)c3s2)C1)N1CCOCC1 | 3.21% | 3.54% | 2.65% | -1.14% | -3.95% | -1.89% | -1.17% | -1.01% | 2.28% | -1.79% | -0.32% | 0.93% | 0.57% | -0.11% | 0.31% | -0.64% | -0.5% | 6.71% | 5.07% | 1.14% |
| CC1=C(C(=O)Nc2ccc3[nH]ncc3c2)C(c2ccc(F)cc2)N=C(c2ccc(C(F)(F)F)nc2)N1 (stereo not given) | 2.04% | 0.67% | 3.6% | 0.82% | 1.17% | 0.19% | 3.03% | 1.5% | 2.24% | 0.86% | 0.67% | -2.05% | 4.18% | 1.36% | 0.33% | 1.46% | 3.59% | 1.66% | 4.38% | 1.04% |
| CS(=O)(=O)CCNCc1ccoc1-c1ccc2ncnc(Nc3ccc(OCc4ccccc4)cc3)c2c1 | 0.09% | 0.18% | -0.44% | -0.43% | -1.35% | 0.86% | -2.73% | 1.56% | 8.55% | -0.21% | -0.75% | -1.49% | -0.03% | -0.61% | -0.91% | 0.57% | 0.18% | -0.89% | 1.23% | -2.66% |
| CC1(C)CC(n2cnc(-c3ccc(F)cc3)c2-c2ccnc(N)n2)CC(C)(C)N1 | -1.67% | 0.69% | -0.31% | 0.52% | -0.57% | -3.33% | -6.27% | -4.96% | -4.4% | -7.58% | -7.03% | 2.01% | -7.74% | -2.49% | -2.73% | 21.4% | 26.4% | 1.88% | 0.57% | 1.34% |
| Nc1ncnc2occ(-c3ccc(NC(=O)Nc4cc(C(F)(F)F)ccc4F)cc3)c12 | 3.84% and -2.75% | 3.01% and -3.72% | 4.94% and 0.29% | 0.92% and -1.47% | 6.17% and 0.48% | 3.39% and 0.89% | 3.36% and 1.22% | 0.48% and -3.48% | 2.69% and -1.74% | 3.18% and 0.64% | 4.75% and 1.06% | 3.65% and -1.65% | -4.63% | 1.16% and -1.74% | 1.1% and -1.65% | 3.46% and -1.38% | 13.9% and 7.55% | 1.91% and -0.63% | 3.01% and -0.26% | 1.57% and -1.4% |
| CN1CCC(C(=O)Nc2n[nH]c3nc(-c4ccc(O)cc4)c(Br)cc23)CC1 | 5.88% and 4.76% | 3.23% and 2.76% | 12.3% and 11.1% | -1.13% and 0.82% | -1.76% and 1.46% | 0.73% and 0.68% | 5.31% and 2.46% | 3.5% and 1.61% | 5.98% and 3.76% | 2.41% and 2.49% | 2.5% and 1.28% | -1.57% and -0.96% | 5.44% and 10.2% | 1.56% and -0.15% | 1.12% | 2.88% and 0.82% | 2.79% and 1.9% | 3.54% and -0.23% | 8.58% and 1.5% | -0.22% and -0.59% |
| COc1ccc(-c2nn3ncccc3c2-c2ccnc(Nc3ccc(F)c(F)c3)n2)cc1 | 4.43% | 3.14% | 7.4% | -3.18% | -4.79% | 3.76% | 8.64% | 6.74% | 7.89% | 4.63% | 6.8% | 1.7% | 0.5% | 2.31% | 2.82% | 16.8% | 32.5% | 4.53% | 8.38% | 4.11% |
| FC(F)(F)CNc1nccc(-c2cnn3ncccc23)n1 | -1.03% | 2.87% | 1.95% | -0.09% | -1.75% | 0.28% | 2.9% | 1.64% | 0.78% | 3.66% | 2.17% | -0.54% | 3.19% | 1% | -0.08% | 3.47% | 3.54% | 1.58% | 4.46% | 0.46% |
| CN(c1ccc(NC(=O)NCCN2CCOCC2)cc1)c1ccnc(Nc2ccc(CS(C)(=O)=O)cc2)n1 | 1.11% | 1.06% | 3.97% | -3.18% | -5.39% | 4.02% | 3.14% | 2.01% | 6.85% | 4.05% | 4.97% | 0.85% | 0.61% | 1.97% | 2.7% | 2.92% | 3.83% | 2.9% | 7.21% | 2.81% |

Source: ChEMBL document CHEMBL1961873, “Compounds: GSK PKIS; Assays: Nanosyn kinase panel” (2012)
